Pf growth 96h = P. falciparum growth inhibition at 96 hour, primary screen for plastid delayed-death inhibitors. P. falciparum luciferase reporter growth, 96 h. Potency, µM (doses to about 28.7 µM), most hits filed as inhibitors. actives 6.9% (n = 320,000). AID 504834; active means well fitted inhibition curve with a large enough effect; inconclusive means small, poorly fitted or top-dose-only effect, or another doubt; inactive means no such curve, though single readings can be large or run the other way
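Cell-based qHTS: luciferase-tagged P. falciparum in erythrocytes (2% hematocrit, 0.05% parasitemia final) incubated with compounds for 96 hours, 37 C, 5% CO2; luciferase detection reagent then added and luminescence measured.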
NS1 inh = blocks influenza NS1 protein function; Potency, µM (top dose mostly 46.1 µM); actives 0.4% (n = 270,000); further: actives are rising curves; nearly all actives have a fitted effect of over 50% in size
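Compounds were scored for reversing the slow growth caused by influenza A NS1 in S. cerevisiae, measured by optical density at 600 nm. Assay medium contained 2% galactose at pH 6.0; NS1-free yeast of the same strain were the positive control.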
SARS PLP yeast = inhibitors of SARS-CoV papain-like protease in yeast; S. cerevisiae expressing SARS-CoV PLpro, growth rescue; Potency, µM (doses to about 32.9 µM), usual class: activators; actives 0.19% (n = 330,000); further: nearly all actives have a fitted effect of over 55% in size
Shiga toxin inh = inhibitors of Shiga toxin in Vero cells | Vero cells, Shiga toxin protein synthesis inhibition reporter | inhibition, % at 38.7 µM | actives 9.2% (n = 290,000) | AID 2315; in the data active means inhibition mostly above about 28%, no sharp cut-off; inactive means mostly below about 43%
Pf growth 48h = inhibits P. falciparum growth in the first generation, 48 h | P. falciparum luciferase growth in erythrocytes, 48 h | Potency, µM (titrated, usually from 28.7 µM), actives largely listed as inhibitors | actives 5.9% (n = 310,000) | AID 504832; active means well fitted inhibition curve with a large enough effect; inconclusive means small, poorly fitted or top-dose-only effect, or another doubt; inactive means no such curve, though single readings can be large or run the other way
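Cell-based growth assay: transgenic P. falciparum expressing firefly luciferase, cultured in red cells within RPMI 1640 containing 0.5% w/v Albumax, 24 mM bicarbonate and gentamycin. A drop in luciferase activity indicates inhibition.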
Cycloheximide cs = affects cycloheximide protein synthesis inhibition readout, counter-screen | actives 12% (n = 300,000) | max response, % | cell reporter, cycloheximide protein synthesis inhibition counterscreen; in the data active means max response mostly above about 13%, no sharp cut-off; inactive means mostly below about 14%; further: read at 38.3 µM for the half of the compounds with a filed dose
Of the large screens only hits and unclear results are named; the others gave an inactive call. This is a sample that favours compounds with a hit; in the whole collection about 21% have one here. Unless noted, the call rests on the fitted dose curve.

CC(Cc1ccccn1)NC(=O)CCc1nnc(C2CCCCC2)o1 (stereo not drawn)	Pf growth 96h 13µM, Cycloheximide cs 11
Cc1ccc2[nH]c(C(=O)NCCN3CCCC3)cc2c1	Pf growth 96h 11.7µM, NS1 inh inconclusive, Pf growth 48h inconclusive
CCCCC[C@H](O)/C=C\[C@H]1[C@H](C/C=C\CCCC(=O)O)[C@@H](O)C[C@H]1O (tested in a mixture with another compound)	Pf growth 96h inconclusive (no result: NS1 inh, SARS PLP yeast, Shiga toxin inh, Cycloheximide cs)
Brc1ccc(-c2ccc(/C=N/Nc3nc(N4CCOCC4)nc(N4CCOCC4)n3)o2)cc1	Pf growth 48h 12µM (no result: NS1 inh)
Cc1ccc(C(=O)NNC(=O)c2ccco2)cc1	Shiga toxin inh active, Cycloheximide cs 39
CCc1ccc(NC(=O)c2cc(-c3ccco3)on2)cc1	Pf growth 96h 2.94µM, Shiga toxin inh 57.4, Cycloheximide cs 52.5
CCOc1cc(/C=C2\SC(N)=NC2=O)ccc1O	Pf growth 96h inconclusive
CN1C(=O)CC(c2ccco2)Sc2ccccc21 (stereo not drawn)	none
O=C1NC(c2cccs2)Nc2ccccc21 (stereo not drawn)	Pf growth 96h inconclusive, Shiga toxin inh 38, Cycloheximide cs 21 (no result: Pf growth 48h)
O=C(Nn1cnc2ccccc2c1=O)c1ccc([N+](=O)[O-])cc1	none (no result: NS1 inh)
CC(=O)Nc1ccc(OCC(O)Cn2c3ccccc3c3ccccc32)cc1 (stereo not drawn)	Pf growth 48h inconclusive
C=C(C)CNC(=S)NNC(=O)c1ccncc1	none (no result: NS1 inh)
COc1ccc(NC(=O)CN2CCC(C)CC2)cc1	Shiga toxin inh 30, Cycloheximide cs 16 (no result: Pf growth 96h)
Cc1cc(C)nc(SC(C)CNS(=O)(=O)c2ccccc2)n1 (stereo not drawn)	Pf growth 48h inconclusive (no result: NS1 inh)
O=C(NCc1ccc(-c2csnn2)cc1)C1CC1	none
OCCC1CN(Cc2ccccc2O)CCN1CCCc1ccccc1 (stereo not drawn)	SARS PLP yeast inconclusive, Pf growth 48h 6.6µM
O=C(Cn1nc(C(=O)O)c2ccccc2c1=O)Nc1cccc(Br)c1	none
COC(=O)c1c(C)nn(-c2ccc(OC(F)(F)F)cc2)c1-c1snnc1C	Pf growth 96h 13µM, Pf growth 48h inconclusive
